High-throughput results as filed in PubChem BioAssay.
PLK1 PBD inh – PLK1 (human) polo-box domain binding inhibition. P53350. Plk1 PBD binding of FITC phosphopeptide, fluorescence polarization. Potency, µM, without a hit: max response, negative = inhibition, usual class: inhibitors. hit rate 2.8% among 360,000. AID 720504; note: potency is the fitted concentration of half-maximal effect; series mostly up to about 57 µM; nearly all actives have a fitted effect of over 65% in size
G9a inh – G9a (human) methyltransferase inhibition | Q96KQ7 | hit rate 8.8% among 350,000 | Potency, µM (doses to about 102 µM), for the others: top-dose activity, negative = inhibition, usual class: inhibitors | G9a H3K9 monomethylation, AlphaScreen, 2 h; note: potency is the fitted concentration of half-maximal effect; nearly all actives have a fitted effect of over 75% in size
Target sequence (Q96KQ7 913-1193 limits assumed): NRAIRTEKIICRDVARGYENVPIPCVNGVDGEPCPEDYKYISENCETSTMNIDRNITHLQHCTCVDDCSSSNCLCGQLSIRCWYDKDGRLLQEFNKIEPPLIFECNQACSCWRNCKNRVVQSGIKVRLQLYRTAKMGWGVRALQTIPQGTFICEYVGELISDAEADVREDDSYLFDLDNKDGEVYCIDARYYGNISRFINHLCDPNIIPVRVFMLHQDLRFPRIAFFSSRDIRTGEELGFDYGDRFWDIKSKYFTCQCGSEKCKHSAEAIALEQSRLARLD
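Quantitative HTS format: methyltransferase activity on a biotin-tagged H3K9 peptide is measured by AlphaScreen, using a rabbit anti-monomethyl-H3K9 antibody with streptavidin donor and anti-IgG acceptor beads. Final levels are 20 nM enzyme, 500 nM peptide, 20 uM SAM; 2 h RT.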
VDR inhibitor – inhibitors of human vitamin D receptor. Potency, µM, inactives show max response, negative = inhibition, usual class: inhibitors. hit rate 0.93% among 400,000. VDR-SRC2-3 peptide fluorescence polarization, 2 h. P11473; note: potency is the fitted concentration of half-maximal effect
Target sequence (P11473 whole entry, looked up): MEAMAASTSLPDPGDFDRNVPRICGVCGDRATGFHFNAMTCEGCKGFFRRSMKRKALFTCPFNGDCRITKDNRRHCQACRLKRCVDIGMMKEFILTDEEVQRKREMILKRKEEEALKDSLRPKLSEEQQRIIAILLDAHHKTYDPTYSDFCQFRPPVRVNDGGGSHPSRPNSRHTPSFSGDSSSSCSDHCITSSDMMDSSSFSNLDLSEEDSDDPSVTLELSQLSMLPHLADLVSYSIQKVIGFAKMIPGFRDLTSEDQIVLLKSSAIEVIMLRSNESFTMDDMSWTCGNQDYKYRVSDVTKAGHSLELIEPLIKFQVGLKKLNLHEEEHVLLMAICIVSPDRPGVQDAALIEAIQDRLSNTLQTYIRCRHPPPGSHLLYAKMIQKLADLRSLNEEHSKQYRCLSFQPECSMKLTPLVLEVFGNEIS
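FP read-out; VDR + SRC2-3 coactivator peptide; 23 nl compound by pintool; 2 h RT incubation; reagents held at 4 deg C, protected from light.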
Mm-Cpn inhibitor – M. maripaludis TRiC chaperonin inhibition; purified Mm-Cpn ATPase, ADP Transcreener TR-FRET; Potency, µM (titrated, usually from 76.9 µM), for inactives: at the top dose activity, negative = inhibition, hits mostly inhibitors; hit rate 0.031% among 330,000; AID 504842; note: potency is the fitted concentration of half-maximal effect; nearly all actives have a fitted effect of over 80% in size
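Purified archaeal Mm-CPN (25nM final) preincubated 10 min at 37degC with compound, then 10uM ATP for 30 min at 37degC; ADP measured by HTRF Transcreener TR-FRET; buffer 30 mM TRIS pH 7.4, 100mM KCl, 5mM MgCl2, 1mM DTT.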
CCT chaperon mod – changes cytosolic chaperonin activity. purified chaperonin ATPase assay, HTRF ADP detection, 30 min. activity change, % (concentration not given with the values), hits read low. hit rate 0.3% among 360,000; in the data active = activity change below about -30%
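Nucleotide hydrolysis assay: TRiC at 20–40 nM final (set by batch activity) with 10 uM ATP, 30 min at 37 °C, in presence of 76 uM compound. Detection by competitive ADP HTRF, 30 min ambient.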
Sfp PPTase inh – blocks B. subtilis Sfp PPTase activity; Biochemical Sfp PPTase activity, qHTS; hit rate 3.5% among 310,000; Potency, µM, without a hit: largest response in the series, negative = inhibition, usual class: inhibitors; Q9F4F7; AID 1490;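 note: the enzyme is Sfp with the accession as filed and its product quenches rhodamine fluorescence; potency is the fitted concentration of half-maximal effect; 0% = enzyme reaction without inhibitor and -100% = no enzyme wells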
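Sfp 15 nM + cpd, 15 min RT; start w/ rhodamine-CoA 5 uM, BHQ-2-YbbR 12.5 uM (final); 50 mM Hepes pH 7.6, 10 mM MgCl2, 0.01% NP-40, 0.01% BSA; read 525/598 nm at 0 and 30 min.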
Active calls of the source: *; [ ] = remark or other dose. The list is not random: actives were taken first. Their share in the collection is about 10%. Unless noted, calls come from the whole dose curve; as a rule, active = well fitted curve in the direction sought with a large enough effect; inconclusive = small, poorly fitted or top-dose-only effect, or another doubt; inactive = no such curve, though single readings can be large; an effect the other way counts as inactive or inconclusive. Unless noted, % is set by controls: 0 for no effect and ±100 for the full control effect.

Results for FC(F)(F)c1ccccc1-c1ccc2ncnc(NCc3cccs3)c2c1 ?
G9a inh: -8%[0.501 µM]; VDR inhibitor: -26%; Sfp PPTase inh: 11%

What do the screens show for `O=C(O)c1cc([N+](=O)[O-])cc2ccccc12`?
PLK1 PBD inh: 19µM*; VDR inhibitor: -5%; CCT chaperon mod: -2

How did O=C(Nc1nc(-c2ccc(Cl)s2)cs1)c1cccs1 do in these assays?
PLK1 PBD inh: inconclusive; G9a inh: 50µM*; VDR inhibitor: 4%; Mm-Cpn inhibitor: -14%; CCT chaperon mod: -1; Sfp PPTase inh: inconclusive

How did COc1ccc(NC(=O)COC(=O)Cn2cnc3ccccc32)cc1 do in these assays?
PLK1 PBD inh: -8%; VDR inhibitor: -15%; Mm-Cpn inhibitor: 0%; CCT chaperon mod: 0

What do the screens show for `Cc1cc(C)c(NC(=O)CSc2nc(=O)n(Cc3cccnc3)c3c2CCC3)c(C)c1`?
G9a inh: 12%[59 µM]; VDR inhibitor: 9%

What do the screens show for `COC(=O)C(N)Cc1ccc(OC)c([N+](=O)[O-])c1` (stereo not drawn)?
PLK1 PBD inh: 4%; VDR inhibitor: -17%; Mm-Cpn inhibitor: 1%; CCT chaperon mod: -5; Sfp PPTase inh: -2%

How did Cc1ccc(C)c(OCCCCN2CCCCC2)c1 do in these assays?
PLK1 PBD inh: 2%; G9a inh: 25µM*; VDR inhibitor: 6%; Mm-Cpn inhibitor: 1%; CCT chaperon mod: -1; Sfp PPTase inh: -7%

How did CCOc1ccc(C2=CC(c3cccc(Br)c3)n3c(nc4ccccc43)N2)cc1Cl (stereo not drawn) do in these assays?
G9a inh: inconclusive; VDR inhibitor: 21%

Results for Cc1nc(NS(=O)(=O)c2ccccc2)sc1NC(=O)Nc1ccc(Cl)cc1 ?
PLK1 PBD inh: inconclusive; G9a inh: -26%[12.7 µM]; VDR inhibitor: -10%; Mm-Cpn inhibitor: -1%; CCT chaperon mod: 0; Sfp PPTase inh: 79µM*

What do the screens show for `O=C(NC1CC(=O)N(c2ccccc2)C1)c1ccc(S(=O)(=O)N2CCCC2)cc1` (stereo not drawn)?
G9a inh: 5%[59 µM]; VDR inhibitor: 12%

How did O=C(C[n+]1cc(Br)cc2ccccc21)c1ccc(Cl)cc1 do in these assays?
PLK1 PBD inh: inconclusive; G9a inh: 50µM*; VDR inhibitor: inconclusive; Mm-Cpn inhibitor: -1%; CCT chaperon mod: -2; Sfp PPTase inh: -7%

What do the screens show for `Cc1ccc2cccc(NC(=O)c3cccc4c(Cl)cccc34)c2n1`?
G9a inh: -22%[59 µM]; VDR inhibitor: 2%

What do the screens show for `CCCC[C@@H]1CN2[C@H](c3ccc(Br)cc3)[C@@H](C)CC[C@H]2C(=O)O1`?
Sfp PPTase inh: 17%

Results for CC(=O)c1ccc(-c2nc3ccccc3n2C)o1 ?
PLK1 PBD inh: -7%; G9a inh: -5%[12.7 µM]; VDR inhibitor: 7%; Mm-Cpn inhibitor: -11%; CCT chaperon mod: -1; Sfp PPTase inh: 40µM*

How did CC(=O)Nc1nc(N2C(=O)c3ccccc3C2=O)n(-c2ccccc2)n1 do in these assays?
PLK1 PBD inh: -11%; G9a inh: inconclusive; VDR inhibitor: -10%; Mm-Cpn inhibitor: 2%; CCT chaperon mod: 2; Sfp PPTase inh: 8.9µM*

What do the screens show for `COc1ccc2c(c1)C(=O)[C@@H](OC(=O)NCc1ccco1)[C@H](c1ccc(OC)c(Br)c1)O2`?
VDR inhibitor: inconclusive; Sfp PPTase inh: 4%

What do the screens show for `COc1ccc(C)cc1NC(=O)C1COc2ccccc2C1` (stereo not drawn)?
G9a inh: -5%[59 µM]; VDR inhibitor: 0%

Results for CCOC(=O)c1cnc(-n2nc(C)cc2C)nc1N1CCOCC1 ?
PLK1 PBD inh: -1%; G9a inh: 79µM*; VDR inhibitor: -5%; Mm-Cpn inhibitor: -4%; CCT chaperon mod: -1; Sfp PPTase inh: -22%

Results for COc1ccc(CN2CCN(Cc3ccc(C(F)(F)F)cc3)CC2)c(OC)c1 ?
PLK1 PBD inh: 0%; G9a inh: 40µM*; VDR inhibitor: -2%; Mm-Cpn inhibitor: -1%; CCT chaperon mod: 3; Sfp PPTase inh: 71µM*

What do the screens show for `O=c1c2ccccc2nnn1CSc1nnc(Nc2ccccc2)s1`?
PLK1 PBD inh: 1%; G9a inh: 45µM*; VDR inhibitor: -5%; Mm-Cpn inhibitor: 0%; CCT chaperon mod: -1; Sfp PPTase inh: 15%

Results for Cc1ncc(CN2CCCC(C(=O)Nc3ccc(-c4ccco4)cc3)C2)cn1 (stereo not drawn) ?
PLK1 PBD inh: -13%; G9a inh: 10%[0.501 µM]; VDR inhibitor: -10%; Mm-Cpn inhibitor: 1%; CCT chaperon mod: 1; Sfp PPTase inh: 32µM*

What do the screens show for `CCCN1C(C(=O)c2ccccc2)=C(OC(=O)COc2ccccc2)c2ccccc2S1(=O)=O`?
G9a inh: 8.9µM*; VDR inhibitor: 4%

What do the screens show for `CC(=O)N1CCc2c(sc3c2c(=O)n(-c2ccccc2)c(=O)n3CC(=O)Nc2ccccc2)C1`?
G9a inh: 6%[59 µM]; VDR inhibitor: 9%

Results for O=C(c1cnc2n(c1=O)CCS2)N(c1ccccc1)C1CCCCC1 ?
PLK1 PBD inh: -2%; G9a inh: -9%[2.33 µM]; VDR inhibitor: -18%; Mm-Cpn inhibitor: 0%; CCT chaperon mod: 0; Sfp PPTase inh: -2%

What do the screens show for `CC(=O)c1cccc(NC(=O)C2C3C=CC(C3)C2C(=O)O)c1` (stereo not drawn)?
PLK1 PBD inh: 1%; VDR inhibitor: -17%; Mm-Cpn inhibitor: 1%; CCT chaperon mod: 0; Sfp PPTase inh: -26%

What do the screens show for `CC(C)(C)OC(=O)N1CCC(c2cc(=O)n3[nH]cc(C(=O)NC4CCCC4)c3n2)CC1`?
PLK1 PBD inh: -22%; G9a inh: 56µM*; VDR inhibitor: -1%; Mm-Cpn inhibitor: 0%; CCT chaperon mod: 0; Sfp PPTase inh: 1%

How did Cc1ccc(C(=O)CSc2nc(O)cc(=O)[nH]2)cc1C do in these assays?
PLK1 PBD inh: 0%; G9a inh: 1%; VDR inhibitor: -5%; Mm-Cpn inhibitor: 1%; CCT chaperon mod: -2; Sfp PPTase inh: 4%
